High-throughput results from PubChem BioAssay.
This is a sample that favours compounds with a hit; in the whole collection about 18% have one here.
LDHA inh = blocks human lactate dehydrogenase A; P00338; purified LDHA, NADH/diaphorase-resazurin fluorescence; stronger effect = lower value; activity change, % (values are at about 110 or 230 µM); 0.15% of 480,000 active; AID 1347041; in the data active = activity change below about -30%; inconclusive = mostly about -25% to -30%
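Enzyme activity of human lactate dehydrogenase 5 (2 nM; 0.06 mM NADH, 0.2 mM pyruvate, 5 min, RT) is measured via a resazurin/diaphorase fluorescence readout of residual NADH.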
DT40 TDP1 CPT = DT40-hTDP1 cell growth loss with CPT; Potency, µM (doses to about 46.2 µM), actives largely listed as inhibitors; 12% of 420,000 active; chicken DT40 Tdp1-/-;hTDP1 cells + 20 nM CPT, ATP luminescence, 48 h; note: nearly all actives have a fitted effect of over 55% in size
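Chicken DT40 Tdp1-/- cells stably complemented with human TDP1 were seeded at 400 cells/well in medium containing 20 nM camptothecin, exposed to pin-transferred compounds, and grown at 37 °C for at least 48 hr. Viability was read as ATP luminescence.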
VP16 counter = counter-screen for ROR gamma inhibitors: Gal4-VP16 reporter; Potency, µM (series often up to 53.6 µM), most hits filed as inhibitors; AID 2546; Drosophila S2 Gal4-VP16 UAS-luciferase, luminescence, 20 h; 3.5% of 310,000 active;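 note: Gal4-VP16 expression switched on by copper sulfate through the metallothionein promoter; nearly all actives have a fitted effect of over 50% in size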
IL-1B inflam inh = blocks inflammasome-driven IL-1 beta release | 4.7% of 360,000 active | activity change, % at 57.5 µM | THP-1 LPS/ATP IL-1B secretion, AlphaLISA, 16 h; stronger effect = lower value; in the data active = activity change below about -50%; inconclusive = mostly about -30% to -49%
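Secreted IL-1B measured by AlphaLISA bead assay after 16 h compound exposure of THP-1 cells; compounds (final up to 57.5 uM) added 1 h before LPS (250 ng/mL) and ATP (1.25 mM) stimulation; lower signal means less secretion.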
DT40 TDP1 no CPT = qHTS for Inhibitors of human tyrosyl-DNA phosphodiesterase 1 (TDP1): qHTS in cells in absence of CPT; AID 686978, 2013; 15% of 420,000 active; DT40 Tdp1-/- hTDP1 cells, no CPT, ATP luminescence, 48 h; Potency, µM (doses to about 46.2 µM), most hits filed as inhibitors; note: nearly all actives have a fitted effect of over 55% in size
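Luminescent ATP content (CellTiter-Glo) served as the growth readout. Knockout chicken DT40 cells expressing human TDP1 were exposed to compounds without camptothecin for a minimum 48 hr at 37 °C.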
RORg inh = ROR gamma (mouse) transcription inhibition. AID 2551. P51450. Potency, µM (highest dose often 53.6 µM), actives largely listed as inhibitors. Drosophila S2 Gal4-RORgamma UAS-luciferase reporter, 20 h. 5.4% of 310,000 active; note: nearly all actives have a fitted effect of over 60% in size
Target sequence (P51450 whole entry, looked up, the tested form may be a part): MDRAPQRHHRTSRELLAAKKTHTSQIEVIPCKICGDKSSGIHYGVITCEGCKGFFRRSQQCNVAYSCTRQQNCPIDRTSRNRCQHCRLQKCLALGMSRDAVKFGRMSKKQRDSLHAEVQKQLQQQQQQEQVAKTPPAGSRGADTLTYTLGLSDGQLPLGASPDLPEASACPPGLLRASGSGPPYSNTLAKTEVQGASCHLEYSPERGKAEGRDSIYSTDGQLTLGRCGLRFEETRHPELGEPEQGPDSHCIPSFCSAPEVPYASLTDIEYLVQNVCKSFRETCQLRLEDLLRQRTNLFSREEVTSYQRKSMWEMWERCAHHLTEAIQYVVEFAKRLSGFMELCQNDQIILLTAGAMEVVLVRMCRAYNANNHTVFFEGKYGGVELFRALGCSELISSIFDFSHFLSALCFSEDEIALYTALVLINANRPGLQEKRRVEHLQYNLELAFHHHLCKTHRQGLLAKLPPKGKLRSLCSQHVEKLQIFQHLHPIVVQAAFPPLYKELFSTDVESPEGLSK
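Using a luciferase readout, inhibitors were identified by reduced reporter activity in Drosophila cells coexpressing a copper-inducible Gal4–ROR gamma fusion and UAS-driven Photinus luciferase, incubated 20 hr after 700 uM copper sulfate.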
Each line names hits and unclear results; the compound was inactive in the other large screens; ! = not confirmed by another sample. Unless noted, calls come from the whole dose curve; as a rule, active = well fitted curve in the direction sought with a large enough effect; inconclusive = small, poorly fitted or top-dose-only effect, or another doubt; inactive = no such curve, though single readings can be large; an effect the other way counts as inactive or inconclusive.

COc1cccc(C2C=C(c3cccs3)Nc3ncnn32)c1OC (stereo unspecified)	DT40 TDP1 CPT inconclusive, VP16 counter inconclusive, RORg inh 11.2µM
CCN(Cc1cnn(C)c1)C(=O)c1ccc(OC2CCN(S(=O)(=O)N(C)C)CC2)cc1	VP16 counter inconclusive, IL-1B inflam inh -68
CCN(CC)S(=O)(=O)c1ccc2c(c1)nc(SCC(=O)Nc1ccc3c(c1)OCO3)n2CC	none (no result: DT40 TDP1 CPT, VP16 counter, IL-1B inflam inh, DT40 TDP1 no CPT, RORg inh)
COc1ccc(C)cc1NC(=O)NC1CCCc2ccccc21 (stereo unspecified)	none
O=C(O)/C=C/c1cc(Cl)cc(Cl)c1	none (no result: DT40 TDP1 CPT, VP16 counter, IL-1B inflam inh, DT40 TDP1 no CPT, RORg inh)
CN(CC(=O)Nc1ccccc1C(F)(F)F)C(=O)CSc1nccn1-c1cccc(F)c1	none (no result: DT40 TDP1 CPT, VP16 counter, IL-1B inflam inh, DT40 TDP1 no CPT, RORg inh)
CN(C)c1ccc(NC(=O)c2cccc3ccccc23)cc1	none (no result: DT40 TDP1 CPT, VP16 counter, IL-1B inflam inh, DT40 TDP1 no CPT, RORg inh)
CN(CC(=O)N1c2ccccc2OCC1c1ccccc1)Cc1nc2ccccc2c(=O)[nH]1 (stereo unspecified)	none (no result: DT40 TDP1 CPT, VP16 counter, IL-1B inflam inh, DT40 TDP1 no CPT, RORg inh)
Cc1ccc(SC(C)C(=O)NC2CCCC2)cc1C (stereo unspecified)	none (no result: DT40 TDP1 CPT, VP16 counter, IL-1B inflam inh, DT40 TDP1 no CPT, RORg inh)
CCCCN(CC)c1nc(C)nc2c1c(C)c(C)n2-c1c(C)cc(C)cc1C	VP16 counter inconclusive, RORg inh 2.2µM (no result: LDHA inh, DT40 TDP1 CPT, IL-1B inflam inh, DT40 TDP1 no CPT)
CNC(=O)NC(=O)C(NC1CCCc2ccccc21)c1ccccc1 (stereo unspecified)	none
O=C(C[n+]1cc(-c2ccc(F)cc2)n2c1CCC2)c1cccs1	none
COc1ccc(Oc2c(C)oc3cc(O)ccc3c2=O)cc1	none (no result: DT40 TDP1 CPT, VP16 counter, IL-1B inflam inh, DT40 TDP1 no CPT, RORg inh)
O=C(O)c1ccccc1NS(=O)(=O)c1cccc(-n2sc3ccccc3c2=O)c1	LDHA inh -71, DT40 TDP1 CPT 15µM, VP16 counter inconclusive, IL-1B inflam inh -93, DT40 TDP1 no CPT 8.2µM
Cn1c(=O)[nH]c(=O)c2c1nc(NCCCN1CCOCC1)n2Cc1ccc(F)cc1	none (no result: DT40 TDP1 CPT, VP16 counter, IL-1B inflam inh, DT40 TDP1 no CPT, RORg inh)
COc1ccc(Br)cc1C1Sc2ccccc2NC2=C1C(=O)c1ccccc12 (stereo unspecified)	DT40 TDP1 CPT inconclusive, DT40 TDP1 no CPT 13µM (no result: VP16 counter, IL-1B inflam inh, RORg inh)
Fc1cc(Br)ccc1NC(=S)NCc1cccs1	none (no result: DT40 TDP1 CPT, VP16 counter, IL-1B inflam inh, DT40 TDP1 no CPT, RORg inh)
Cc1nn(CC(=O)c2cc(C)n(CCC(C)C)c2C)c(=O)c(C#N)c1C	none (no result: DT40 TDP1 CPT, VP16 counter, IL-1B inflam inh, DT40 TDP1 no CPT, RORg inh)
CCCCCCCCNc1ncnc2[nH]ncc12	DT40 TDP1 CPT 4.6µM, DT40 TDP1 no CPT 3.7µM (no result: VP16 counter, RORg inh)
CCCCNC(=O)C(CC)n1c(SCc2cccc(F)c2)nc2ccncc21 (stereo unspecified)	DT40 TDP1 CPT 10µM, DT40 TDP1 no CPT inconclusive (no result: VP16 counter, IL-1B inflam inh, RORg inh)
COc1cccc(-c2cncnc2NCc2ccc(OC)cc2OC)c1	DT40 TDP1 CPT inconclusive, DT40 TDP1 no CPT 16µM, RORg inh inconclusive (no result: LDHA inh, IL-1B inflam inh)
COc1nc2ccccc2nc1N1CCC(C(=O)Nc2ccc(I)cc2)CC1	none (no result: DT40 TDP1 CPT, VP16 counter, IL-1B inflam inh, DT40 TDP1 no CPT, RORg inh)
Cc1cccc(NC(=S)N/N=C/c2ccc([N+](=O)[O-])s2)c1	DT40 TDP1 CPT 12.6µM, VP16 counter 3.16µM, DT40 TDP1 no CPT 7.94µM, RORg inh 1.26µM
Cc1cccc(NC(=O)/C=C/c2ccc([N+](=O)[O-])s2)c1	DT40 TDP1 CPT 2.59µM, VP16 counter 3.16µM, IL-1B inflam inh -97.1, DT40 TDP1 no CPT 2.59µM, RORg inh 6.31µM
CCN1CCN(Cc2cc(=O)oc3cc(C)c(Cl)cc23)CC1	none (no result: DT40 TDP1 CPT, VP16 counter, IL-1B inflam inh, DT40 TDP1 no CPT, RORg inh)
CN(C)S(=O)(=O)c1cccc(NC(=O)COc2ccccc2C(=O)Nc2ccccc2)c1	DT40 TDP1 CPT 18.4µM, IL-1B inflam inh inconclusive, DT40 TDP1 no CPT 9.2µM (no result: VP16 counter, RORg inh)
C1=C(c2ccc(-c3ccccc3)cc2)Nc2ncnn2C1c1ccco1 (stereo unspecified)	DT40 TDP1 CPT 21µM, VP16 counter inconclusive, DT40 TDP1 no CPT 16µM, RORg inh 11µM
COc1ccc(-c2cc(C(=O)N(C)CCc3ccc(OC)c(OC)c3)c3ccccc3n2)cc1	DT40 TDP1 CPT 15µM, DT40 TDP1 no CPT 23µM, RORg inh 5µM
CCOC(=O)c1c(C)[nH]c(C)c1C(=O)CSc1nc2ccccc2c(=O)n1-c1ccc(CC)cc1	DT40 TDP1 CPT 11.6µM, DT40 TDP1 no CPT 6.51µM, RORg inh inconclusive
Cc1ccc(NNC(=O)c2sccc2Cl)c(C)c1	DT40 TDP1 CPT inconclusive, DT40 TDP1 no CPT inconclusive (no result: VP16 counter, IL-1B inflam inh, RORg inh)
CCOC(=O)N1CCN(S(=O)(=O)c2ccc(OCC(=O)OC)cc2)CC1	IL-1B inflam inh -64
